Measurements: PubChem BioAssay AID1159580 (chemical genetic matrix, 2015)
The whole screen tested about 5,500 compounds, of which about 2,000 (36%) were called active. Another 18% or so got no clear call; they are omitted. No stated cut-off is given here; in the data, active means normalized growth mostly below about 0.91 (no sharp cut-off); inconclusive means no clear call, values can overlap the other calls; inactive means mostly above about 0.92. Some of the results follow.

Assay: chemical genetic growth profiling, strain panel (AID 1159580);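 further: tested at 20 µM; growth read once vehicle control cultures reached saturation at 30 °C; 1 = growth at the plate median or of vehicle wells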
Settings: growth OD

Measured: normalized growth

CC(=O)c1cc(CC=C(C)C)c(O)c(CC=C(C)C)c1
active: S. cerevisiae deletion strains, locus YKR001C, strain vps1, stronger effect = lower value 0.898 | S. cerevisiae deletion strains, locus YLR418C, strain cdc73, stronger effect = lower value 0.758 | S. cerevisiae deletion strains, locus YOR184W, strain ser1, stronger effect = lower value 0.838
inactive: S. cerevisiae deletion strains, locus YJL187C, strain SWE1 (second series), stronger effect = lower value 0.961 | S. cerevisiae deletion strains, locus YJL187C, strain SWE1, stronger effect = lower value 1.01 | S. cerevisiae deletion strains, locus YJR043C, strain POL32, stronger effect = lower value 0.998 | S. cerevisiae deletion strains, locus YKL009W, strain mrt4, stronger effect = lower value 0.947 | S. cerevisiae deletion strains, locus YKL068W, stronger effect = lower value 0.969 | S. cerevisiae deletion strains, locus YKL085W, strain MDH1 (second series), stronger effect = lower value 0.967 | S. cerevisiae deletion strains, locus YKL085W, strain MDH1, stronger effect = lower value 0.967 | S. cerevisiae deletion strains, locus YKL160W, strain elf1, stronger effect = lower value 1 | S. cerevisiae deletion strains, locus YKR026C, strain gcn3, stronger effect = lower value 1.01 | S. cerevisiae deletion strains, locus YKR091W, strain srl3, stronger effect = lower value 1.01 | S. cerevisiae deletion strains, locus YLL001W, strain dnm1, stronger effect = lower value 1 | S. cerevisiae deletion strains, locus YLL026W, stronger effect = lower value 1.01 | S. cerevisiae deletion strains, locus YLL041C, strain sdh2, stronger effect = lower value 1.01 | S. cerevisiae deletion strains, locus YLR027C, strain aat2, stronger effect = lower value 1.01 | S. cerevisiae deletion strains, locus YLR039C, strain RIC1, stronger effect = lower value 0.697 | S. cerevisiae deletion strains, locus YLR058C, strain SHM2, stronger effect = lower value 0.982 | S. cerevisiae deletion strains, locus YLR102C, strain apc9, stronger effect = lower value 0.964 | S. cerevisiae deletion strains, locus YLR221C, strain rsa3, stronger effect = lower value 1 | S. cerevisiae deletion strains, locus YLR258W, strain gsy2, stronger effect = lower value 1.01 | S. cerevisiae deletion strains, locus YLR262C, strain YPT6 (second series), stronger effect = lower value 0.949 | S. cerevisiae deletion strains, locus YLR262C, strain YPT6, stronger effect = lower value 0.747 | S. cerevisiae deletion strains, locus YLR268W, strain sec22, stronger effect = lower value 0.924 | S. cerevisiae deletion strains, locus YLR320W, strain mms22, stronger effect = lower value 1.01 | S. cerevisiae deletion strains, locus YLR330W, strain CHS5, stronger effect = lower value 0.923 | S. cerevisiae deletion strains, locus YLR342W, strain FKS1 (second series), stronger effect = lower value 1.03 | S. cerevisiae deletion strains, locus YLR342W, strain FKS1, stronger effect = lower value 1.02 | S. cerevisiae deletion strains, locus YLR357W, strain rsc2, stronger effect = lower value 1.04 | S. cerevisiae deletion strains, locus YLR370C, strain arc18, stronger effect = lower value 1 | S. cerevisiae deletion strains, locus YLR371W, strain rom2, stronger effect = lower value 0.968 | S. cerevisiae deletion strains, locus YLR384C, strain iki3, stronger effect = lower value 1.01 | S. cerevisiae deletion strains, locus YML016C, strain PPZ1, stronger effect = lower value 0.992 | S. cerevisiae deletion strains, locus YML032C, strain rad52, stronger effect = lower value 0.988 | S. cerevisiae deletion strains, locus YML120C, strain ndi1, stronger effect = lower value 0.997 | S. cerevisiae deletion strains, locus YML124C, strain tub3, stronger effect = lower value 0.965 | S. cerevisiae deletion strains, locus YMR058W, strain fet3, stronger effect = lower value 1.01 | S. cerevisiae deletion strains, locus YMR078C, strain ctf18, stronger effect = lower value 0.962 | S. cerevisiae deletion strains, locus YMR125W, strain sto1, stronger effect = lower value 1.02 | S. cerevisiae deletion strains, locus YMR129W, stronger effect = lower value 1.01 | S. cerevisiae deletion strains, locus YMR205C, strain PFK2, stronger effect = lower value 1.01 | S. cerevisiae deletion strains, locus YMR223W, strain ubp8, stronger effect = lower value 0.951 | S. cerevisiae deletion strains, locus YMR231W, strain pep5, stronger effect = lower value 1.01 | S. cerevisiae deletion strains, locus YMR307W, strain GAS1, stronger effect = lower value 0.833 | S. cerevisiae deletion strains, locus YNL067W, strain RPL9B, stronger effect = lower value 0.925 | S. cerevisiae deletion strains, locus YNL071W, strain lat1, stronger effect = lower value 1.01 | S. cerevisiae deletion strains, locus YNL128W, strain TEP1, stronger effect = lower value 0.917 | S. cerevisiae deletion strains, locus YNL153C, strain GIM3, stronger effect = lower value 0.985 | S. cerevisiae deletion strains, locus YNL209W, strain ssb2, stronger effect = lower value 1.01 | S. cerevisiae deletion strains, locus YNL233W, strain BNI4, stronger effect = lower value 0.953 | S. cerevisiae deletion strains, locus YNL248C, strain rpa49, stronger effect = lower value 1.01 | S. cerevisiae deletion strains, locus YNL250W, strain rad50, stronger effect = lower value 0.979 | S. cerevisiae deletion strains, locus YNL271C, strain bni1, stronger effect = lower value 0.962 | S. cerevisiae deletion strains, locus YNL298W, strain CLA4, stronger effect = lower value 0.979 | S. cerevisiae deletion strains, locus YNL307C, strain MCK1, stronger effect = lower value 0.955 | S. cerevisiae deletion strains, locus YNL322C, strain KRE1 (second series), stronger effect = lower value 1.01 | S. cerevisiae deletion strains, locus YNR049C, strain mso1, stronger effect = lower value 1.01 | S. cerevisiae deletion strains, locus YNR052C, strain pop2, stronger effect = lower value 0.989 | S. cerevisiae deletion strains, locus YOL006C, strain TOP1, stronger effect = lower value 0.75 | S. cerevisiae deletion strains, locus YOL012C, strain htz1 0.849 | S. cerevisiae deletion strains, locus YOL147C, strain pex11, stronger effect = lower value 0.981 | S. cerevisiae deletion strains, locus YOR001W, strain rrp6, stronger effect = lower value 1.02 | S. cerevisiae deletion strains, locus YOR061W, strain CKA2, stronger effect = lower value 0.978 | S. cerevisiae deletion strains, locus YOR069W, strain VPS5, stronger effect = lower value 0.986 | S. cerevisiae deletion strains, locus YOR070C, strain gyp1, stronger effect = lower value 1.02 | S. cerevisiae deletion strains, locus YOR080W, strain dia2, stronger effect = lower value 1.02 | S. cerevisiae deletion strains, locus YOR083W, strain WHI5, stronger effect = lower value 1 | S. cerevisiae deletion strains, locus YOR106W, strain vam3, stronger effect = lower value 0.995 | S. cerevisiae deletion strains, locus YOR136W, strain idh2, stronger effect = lower value 0.973 | S. cerevisiae deletion strains, locus YOR144C, strain elg1, stronger effect = lower value 0.981 | S. cerevisiae deletion strains, locus YOR265W, strain rbl2, stronger effect = lower value 1.02 | S. cerevisiae deletion strains, locus YOR270C, strain vph1, stronger effect = lower value 0.949 | S. cerevisiae deletion strains, locus YOR290C, strain snf2, stronger effect = lower value 1.02 | S. cerevisiae deletion strains, locus YOR316C, strain cot1, stronger effect = lower value 0.979 | S. cerevisiae deletion strains, locus YPL051W, strain arl3, stronger effect = lower value 1.01 | S. cerevisiae deletion strains, locus YPL078C, strain atp4, stronger effect = lower value 1.01 | S. cerevisiae deletion strains, locus YPL106C, strain sse1, stronger effect = lower value 1.06 | S. cerevisiae deletion strains, locus YPL240C, strain hsp82, stronger effect = lower value 1.02 | S. cerevisiae deletion strains, locus YPL241C, strain CIN2, stronger effect = lower value 0.974 | S. cerevisiae deletion strains, locus YPR119W, strain clb2, stronger effect = lower value 0.987 | S. cerevisiae deletion strains, locus YPR141C, strain kar3, stronger effect = lower value 0.97 | S. cerevisiae deletion strains, locus YPR163C, strain tif3, stronger effect = lower value 0.952 | S. cerevisiae deletion strains, locus YPR167C, strain met16, stronger effect = lower value 0.974 | S. cerevisiae deletion strains, strain wtn01, stronger effect = lower value 0.908 | S. cerevisiae strains, strain wild type, stronger effect = lower value 0.957
